Measurements: PubChem BioAssay AID1159580 (chemical genetic matrix, 2015)
“And” between values parts separate entries of the source, which are not always exact repeats. Identical values can stand only once. In all, about 5,500 compounds went through this assay and about 2,000 (36%) were called active. Roughly 18% stayed inconclusive and do not appear here. Rule as the data show it: active = normalized growth mostly below about 0.91 (no sharp cut-off); inconclusive = no clear call, values can overlap the other calls; inactive = mostly above about 0.92. This is one part of the list.

Experiment: chemical genetic growth profiling, strain panel (AID 1159580);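 also: tested at 20 µM; growth read once vehicle control cultures reached saturation at 30 °C; 1 = growth at the plate median or of vehicle wells; lower values mean less growth of the strain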
Conditions: S. cerevisiae deletion strains, growth OD

Measured: normalized growth

NC(N)=NCCCCN=C(N)N
inactive: locus YAL013W, strain DEP1, hits give low values 0.997 | locus YAL021C, strain ccr4, hits give low values 0.993 | locus YAL026C, strain drs2, hits give low values 0.984 | locus YAL030W, strain snc1, hits give low values 1 | locus YAL040C, strain CLN3, hits give low values 1.01 | locus YBL061C, strain skt5, hits give low values 1.01 | locus YBR009C, strain hhf1, hits give low values 1.01 | locus YBR021W, strain FUR4, hits give low values 1.04 | locus YBR023C, strain chs3, hits give low values 1.01 | locus YBR171W, strain sec66, hits give low values 0.986 | locus YBR229C, strain ROT2, hits give low values 0.957 | locus YBR231C, strain swc5, hits give low values 1 | locus YBR279W, strain paf1, hits give low values 0.992 | locus YCL011C, strain gbp2, hits give low values 1.01 | locus YCL016C, strain dcc1, hits give low values 1.01 | locus YCL029C, strain bik1, hits give low values 0.989 | locus YCL061C, strain MRC1, hits give low values 1 | locus YCL069W, strain vba3, hits give low values 0.984 | locus YCR088W, strain abp1, hits give low values 1 | locus YDL005C, strain med2, hits give low values 0.998 | locus YDL035C, strain GPR1, hits give low values 0.985 | locus YDL040C, strain nat1, hits give low values 1 | locus YDL074C, strain BRE1, hits give low values 0.957 | locus YDL101C, strain DUN1, hits give low values 0.953 | locus YDL134C, strain PPH21, hits give low values 0.995 | locus YDL185W, strain tfp1, hits give low values 0.968 | locus YDL192W, strain arf1, hits give low values 0.992 | locus YDR001C, strain nth1, hits give low values 1 | locus YDR069C, strain doa4, hits give low values 0.999 | locus YDR101C, strain arx1, hits give low values 1 | locus YDR137W, strain rgp1, hits give low values 1.01 | locus YDR150W, strain NUM1, hits give low values 0.983 | locus YDR159W, strain sac3, hits give low values 1 | locus YDR162C, strain NBP2, hits give low values 0.948 | locus YDR195W, strain ref2 0.984 | locus YDR297W, strain sur2, hits give low values 0.999 | locus YDR318W, strain mcm21, hits give low values 1.01 | locus YDR334W, strain swr1, hits give low values 0.99 | locus YDR335W, strain msn5, hits give low values 0.997 | locus YDR388W, hits give low values 0.996 | locus YDR392W, strain spt3, hits give low values 0.946 | locus YDR502C, strain sam2, hits give low values 0.991 | locus YEL003W, strain gim4, hits give low values 0.993 | locus YEL037C, strain rad23, hits give low values 0.964 | locus YEL061C, strain CIN8 (second series), hits give low values 0.991 | locus YEL061C, strain CIN8, hits give low values 0.989 | locus YER002W, strain NOP16, hits give low values 1 | locus YER015W, strain faa2, hits give low values 0.997 | locus YER016W, strain bim1, hits give low values 1 | locus YER110C, hits give low values 0.99 | locus YER111C, strain swi4, hits give low values 0.99 | locus YER155C, strain BEM2 (second series), hits give low values 1.01 | locus YER155C, strain BEM2, hits give low values 1 | locus YER167W, strain BCK2, hits give low values 1.01 | locus YFR010W, strain ubp6, hits give low values 0.98 | locus YGL078C, strain dbp3, hits give low values 0.996 | locus YGL086W, strain mad1, hits give low values 1.01 | locus YGL167C, strain pmr1, hits give low values 1.01 | locus YGL173C, strain kem1, hits give low values 0.995 | locus YGL227W, strain vid30, hits give low values 1 | locus YGL240W, strain doc1, hits give low values 1 | locus YGL248W, strain PDE1, hits give low values 0.994 | locus YGL253W, strain hxk2, hits give low values 1 | locus YGR078C, strain PAC10, hits give low values 0.969 and 0.994 | locus YGR135W, strain pre9, hits give low values 0.982 | locus YGR229C, strain SMI1, hits give low values 0.999 | locus YGR252W, strain gcn5, hits give low values 1.03 | locus YHR013C, strain ard1, hits give low values 1 | locus YHR027C, strain rpn1, hits give low values 1 | locus YHR030C, strain SLT2, hits give low values 1 and 0.976 | locus YHR079C, strain IRE1 (second series), hits give low values 1.01 | locus YHR079C, strain IRE1, hits give low values 0.986 | locus YHR094C, strain hxt1, hits give low values 1.01 | locus YHR129C, strain ARP1, hits give low values 0.994 | locus YHR142W, strain chs7, hits give low values 1 | locus YHR200W, strain rpn10, hits give low values 1.01 | locus YIL066C, strain RNR3, hits give low values 0.969 | locus YIL073C, strain SPO22, hits give low values 1.03 | locus YIL125W, strain kgd1, hits give low values 0.992 | locus YIR030C, strain dcg1, hits give low values 0.993 | locus YJL092W, strain hpr5, hits give low values 0.999 | locus YJL095W, strain BCK1 (second series), hits give low values 1.01 | locus YJL095W, strain BCK1, hits give low values 0.992 and 0.985 | locus YJL115W, strain asf1, hits give low values 0.993 | locus YJL129C, strain trk1, hits give low values 1.02 | locus YJL134W, strain LCB3, hits give low values 0.989 | locus YJL154C, strain vps35, hits give low values 0.992 | locus YJL164C, strain tpk1, hits give low values 1.01 | locus YJL166W, strain qcr8, hits give low values 1.01 | locus YJL168C, strain set2, hits give low values 0.992 | locus YJL187C, strain SWE1 (second series), hits give low values 0.969 | locus YJL187C, strain SWE1, hits give low values 1.01 | locus YJR043C, strain POL32, hits give low values 1.02 | locus YJR066W, strain TOR1, hits give low values 0.99 | locus YJR075W, strain HOC1, hits give low values 0.94
